Measured values taken from PubChem BioAssay (NCATS).
Values without a mark were called inactive. Results filed as inconclusive are left out. Activity calls are given as the source filed them. Unless noted, the call rests on the fitted dose curve; in most records, active means well fitted curve in the direction sought with a large enough effect; inconclusive means small, poorly fitted or top-dose-only effect, or another doubt; inactive means no such curve, though single readings can be large; an effect the other way counts as inactive or inconclusive.

Assays:
[1] = AP1 Signaling Pathway (AID 357; active means well fitted curve in either direction with a large enough effect, not every such curve was filed as active;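 further: ME-180 reporter cells stimulated with EGF at its EC50 level; on the % scale 0 is the no-effect control and ±100 the full control effect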); details: ME-180 (cervical carcinoma) AP-1-bla reporter, EGF-induced, beta-lactamase ratio, 5 h; at 7.69 µM (top of the series) unless noted
Method in brief: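 Titration-series screen for positive or negative modulators of EC50 EGF-induced signaling in ME-180 cells carrying an AP-1-driven beta-lactamase reporter. After 5 hours at 37 degrees Celsius, CCF4 460nm/530nm emission ratio gave %Activity; AC50 values derived.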

[2] = target: Cytochrome P450 1A2 (Homo sapiens) (UniProt P05177); experiment: p450-cyp1a2 (AID 410; calls by dose curve; further: potency means the concentration at half of the fitted maximal effect;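 on activity change, negative = inhibition: -100% = full effect of reference inhibitor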)
Method in brief: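 Luminescent readout of luciferin formed from Luciferin-ME by human CYP1A2; data normalized against complete inhibition by 57 uM furafylline. Enzyme 20nM, substrate 100uM at Km, 100mM KPO4 buffer, 60 min reaction at room temperature.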

[3] = NFAT Signaling Pathway (AID 444; active means well fitted curve in either direction with a large enough effect, not every such curve was filed as active;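 further: carbachol stimulus at about its EC50 of 1 µM final; on the % scale 0 is the no-effect control and ±100 the full control effect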); details: Jurkat NFAT-bla M1, carbachol, beta-lactamase ratio, 5 h; at 7.69 µM (top of the series) unless noted
Method in brief: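 Jurkat cells carrying an NFAT-driven β-lactamase reporter and co-transfected muscarinic M1 receptor were treated with compound plus carbachol (1 uM final, an EC50 level) for 5 h at 37 °C. CCF4 loading followed for 1 h at RT; 460/530 nm ratio gave %activity.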

[4] = Stat Signaling Pathway (AID 446; active means well fitted curve in either direction with a large enough effect, not every such curve was filed as active;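 further: ME-180 cervical cancer cells given 40 pM IL-6 alongside compound; SIE-controlled beta-lactamase reporter measured as 460/530 nm FRET emission ratio; on the % scale 0 is the no-effect control and ±100 the full control effect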)
Method in brief: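 IL-6/STAT signaling read in ME-180 cells via an SIE beta-lactamase reporter. Stimulus was 40 pM IL-6 (its AC50) for 5 hrs, so both activation and inhibition register.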

[5] = target: Glucocorticoid receptor (Homo sapiens) (UniProt P04150); experiment: GR-GFP Redistribution (AID 450;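 active means compounds whose dose series gives a full or clear partial fitted curve of increased nuclear translocation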; further: potency means the concentration at half of the fitted maximal effect); details: U2OS GR-GFP nuclear translocation, laser cytometry, 2 h
[6] = target: Mitogen-activated protein kinase 10 (Mus musculus) (UniProt Q61831); experiment: JNK3 AlphaScreen Assay (AID 530; active means well fitted curve in either direction with a large enough effect, not every such curve was filed as active;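 further: kinase came from lysate of stimulated human HepG2 cells; signal reports phosphorylation of biotinylated GST-cJun 1-79 at Ser73 with 10 µM ATP; on the % scale 0 is the no-effect control and ±100 the full control effect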)
Method in brief: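 Inhibitors reduce antibody binding to phosphorylated biotin-cJun, lowering AlphaScreen luminescence. Lysates from HepG2 cells pre-activated by IL-1beta plus TNF-alpha supplied JNK3; compounds were titrated.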

[7] = target: Cytochrome P450 2D6 (Homo sapiens) (UniProt P10635); experiment: qHTS Assay for Inhibitors and Substrates of Cytochrome P450 2D6 (AID 891); further: potency means the concentration at half of the fitted maximal effect; nearly all actives have a fitted effect of over 60% in size
Method in brief: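 Human CYP2D6 (5 nM) with 30 uM Luciferin-ME EGE (at Km) in 100 mM KPO4, compound preincubated 10 min, then NADPH regeneration system for 60 min at room temperature. Luciferin read by luminescence; normalized to 1.43 uM quinidine.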

[8] = target: Dual specificity protein kinase CLK4 (Homo sapiens) (UniProt Q9HAZ1); experiment: qHTS Assay for Inhibitors of CDC-like Kinase 4 (Kinase-Glo Assay) (AID 1770); further: nearly all actives have a fitted effect of over 65% in size; further: potency means the concentration at half of the fitted maximal effect
Method in brief: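 Luminescent ATP-depletion read-out (Kinase-Glo) after 4.5 h room-temperature reaction of Clk4 (25 nM final) with RS peptide (100 uM) and ATP (1 uM), pH 7.5 Tris buffer with MgCl2 and DTT.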

[9] = target: Dual specificity protein kinase CLK4 (Homo sapiens) (UniProt Q9HAZ1); experiment: qHTS Assay for Inhibitors of CDC-like Kinase 4 (ADP-Glo Assay) (AID 1771); further: nearly all actives have a fitted effect of over 70% in size; further: potency means the concentration at half of the fitted maximal effect
Method in brief: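 Luminescence from ADP-Glo reports ADP produced by 25 nM Clk4 acting on 100 uM RS repeat peptide with 1 uM ATP over 1 hr at room temperature; residual ATP is depleted before ADP is converted to ATP for detection.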

[10] = target: Dual specificity protein kinase CLK4 (Homo sapiens) (UniProt Q9HAZ1); experiment: qHTS Assay for Inhibitors of CDC-like Kinase 4 (ADP-FP Assay) (AID 1795); further: nearly all actives have a fitted effect of over 60% in size; further: potency means the concentration at half of the fitted maximal effect
Method in brief: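 Kinase activity was measured as ADP production using Transcreener orange tracer (4 nM) and ADP antibody (1 ug/mL) fluorescence polarization, with ADP calculated from a calibration curve. The 1 h reaction contained 6.25 nM Clk4, 1 uM ATP and 100 uM RS peptide at pH 7.5 with Mg2+.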

[11] = target: Lysosomal acid glucosylceramidase (Homo sapiens) (UniProt P04062); experiment: Glucocerebrosidase-p2 (AID 348; in the data active means potency below about 10 µM; further: potency means the concentration at half of the fitted maximal effect); details: purified GBA, blue fluorogenic substrate, 40 min
Method in brief: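 Compounds titrated from 0.6 nM upwards against 0.2 nM enzyme in pH 5.9 citric acid/KH2PO4, taurocholate, tween-20; blue fluorogenic substrate 80 uM, 40 min room temperature, stopped and read Ex 365/Em 440 for AC50.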

[12] = target: Glucocorticoid receptor (Homo sapiens) (UniProt P04150); experiment: GR-EFC Redistribution (AID 451; calls by dose curve; further: potency means the concentration at half of the fitted maximal effect); details: CHO-K1 GR-EFC translocation, beta-gal luminescence, 2 h
Method in brief: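 CHO-K1 cells stably expressing nuclear-localized β-gal enzyme acceptor and GR fused C-terminally to the enzyme donor fragment; ligand-driven nuclear translocation restores β-gal by complementation. Compounds titrated up to 46 uM final, 2 h at 37 °C; luminescence read.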

[13] = target: 3',5'-cyclic-AMP phosphodiesterase 4B (Homo sapiens) (UniProt Q07343); experiment: qHTS Assay for Inhibitors of PDE-IV (AID 607; active means well fitted activation curve with a large enough effect in the main read-out, with a control signal flat, not every such curve was filed as active; further: % of control where 0% means no effect)
Method in brief: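 Live HEK293 cells with a modified cyclic nucleotide-gated (CNG) channel report intracellular cAMP via membrane-potential dye fluorescence (ex 535/em 590 nm). Endogenous PDE-IV was targeted. Compounds were tested at up to 22.9 uM final; RO 20-1724 100 uM served as control.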

[14] = target: Ubiquitin carboxyl-terminal hydrolase 1 (Homo sapiens) (UniProt O94782); experiment: Inhibitors of USP1/UAF1: Pilot qHTS (AID 504865); further: nearly all actives have a fitted effect of over 35% in size; further: potency means the concentration at half of the fitted maximal effect
Method in brief: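 Deubiquitinase activity followed as kinetic rhodamine fluorescence release from 150 nM Ub-Rho. 1 nM USP1/UAF1 with compound, after 15 min room-temperature preincubation, in HEPES pH 7.8 buffer containing TCEP, EDTA, BSA and Tween-20.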

[15] = target: Cytochrome P450 2C9 (Homo sapiens) (UniProt P11712); experiment: qHTS Assay for Inhibitors and Substrates of Cytochrome P450 2C9 (AID 883); further: potency means the concentration at half of the fitted maximal effect; nearly all actives have a fitted effect of over 60% in size
Method in brief: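 A luminogenic readout tracked human CYP2C9 (10nM) converting deoxyluciferin (100uM, at KM) in 25mM KPO4 during 60 min at 37C with regenerated NADPH. Values normalized to 57uM sulphaphenazole as complete inhibition.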

[16] = target: Cytochrome P450 3A4 (Homo sapiens) (UniProt P08684); experiment: qHTS Assay for Activators of Cytochrome P450 3A4 (AID 885); further: nearly all actives have a fitted effect of over 65% in size
Method in brief: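 Quantitative HTS format: compounds preincubated with 20nM human CYP3A4 and Luciferin-PPXE substrate at KM, reaction started by NADPH regeneration, stopped after 60 min, luciferase luminescence read 20 min later.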

[17] = target: Cytochrome P450 3A4 (Homo sapiens) (UniProt P08684); experiment: qHTS Assay for Inhibitors and Substrates of Cytochrome P450 3A4 (AID 884); further: potency means the concentration at half of the fitted maximal effect; nearly all actives have a fitted effect of over 50% in size
Method in brief: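 20 nM human CYP3A4 with 25 uM Luciferin-PPXE (at KM) in 200 mM KPO4, preincubated 10 min with compound; NADPH regeneration started a 60 min RT reaction. Luciferin detected by luminescence, normalized to 57 uM ketoconazole as full inhibition.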

Sequence of Glucocorticoid receptor (Homo sapiens) (P04150 whole entry, looked up, the tested form may be a part): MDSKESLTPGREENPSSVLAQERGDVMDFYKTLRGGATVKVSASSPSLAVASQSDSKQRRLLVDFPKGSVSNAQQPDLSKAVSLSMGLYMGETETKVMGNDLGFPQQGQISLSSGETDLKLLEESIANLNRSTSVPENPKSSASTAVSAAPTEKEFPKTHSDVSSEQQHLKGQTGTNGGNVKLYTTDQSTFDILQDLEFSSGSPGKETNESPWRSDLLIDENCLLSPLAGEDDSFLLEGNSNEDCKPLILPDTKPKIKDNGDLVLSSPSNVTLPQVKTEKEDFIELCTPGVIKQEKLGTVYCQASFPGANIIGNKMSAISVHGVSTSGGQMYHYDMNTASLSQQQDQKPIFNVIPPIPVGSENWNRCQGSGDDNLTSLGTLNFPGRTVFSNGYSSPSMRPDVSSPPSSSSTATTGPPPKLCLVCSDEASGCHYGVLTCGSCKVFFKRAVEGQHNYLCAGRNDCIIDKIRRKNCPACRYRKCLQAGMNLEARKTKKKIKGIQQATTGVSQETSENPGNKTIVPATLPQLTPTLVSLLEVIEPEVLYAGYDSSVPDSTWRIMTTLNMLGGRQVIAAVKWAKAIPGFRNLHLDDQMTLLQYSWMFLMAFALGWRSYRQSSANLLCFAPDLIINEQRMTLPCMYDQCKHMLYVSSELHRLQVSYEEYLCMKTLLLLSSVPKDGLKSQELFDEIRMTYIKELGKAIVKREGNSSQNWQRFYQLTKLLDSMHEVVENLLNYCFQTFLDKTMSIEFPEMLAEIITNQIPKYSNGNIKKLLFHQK
Sequence of Cytochrome P450 3A4 (Homo sapiens) (P08684 whole entry, looked up): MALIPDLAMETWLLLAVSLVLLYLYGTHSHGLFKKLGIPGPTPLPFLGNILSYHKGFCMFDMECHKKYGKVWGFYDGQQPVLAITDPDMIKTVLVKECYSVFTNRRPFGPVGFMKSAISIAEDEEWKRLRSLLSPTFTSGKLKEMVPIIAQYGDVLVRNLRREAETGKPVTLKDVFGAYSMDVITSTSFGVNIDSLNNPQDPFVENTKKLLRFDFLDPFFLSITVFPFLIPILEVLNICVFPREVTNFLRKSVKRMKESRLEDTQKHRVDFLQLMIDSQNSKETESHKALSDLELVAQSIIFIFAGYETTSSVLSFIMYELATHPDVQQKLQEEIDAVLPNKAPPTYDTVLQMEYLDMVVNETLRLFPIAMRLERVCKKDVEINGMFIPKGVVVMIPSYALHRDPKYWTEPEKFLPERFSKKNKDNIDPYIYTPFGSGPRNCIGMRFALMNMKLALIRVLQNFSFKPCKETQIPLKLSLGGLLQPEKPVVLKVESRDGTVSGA
Sequence of Cytochrome P450 2D6 (Homo sapiens) (P10635 whole entry, looked up): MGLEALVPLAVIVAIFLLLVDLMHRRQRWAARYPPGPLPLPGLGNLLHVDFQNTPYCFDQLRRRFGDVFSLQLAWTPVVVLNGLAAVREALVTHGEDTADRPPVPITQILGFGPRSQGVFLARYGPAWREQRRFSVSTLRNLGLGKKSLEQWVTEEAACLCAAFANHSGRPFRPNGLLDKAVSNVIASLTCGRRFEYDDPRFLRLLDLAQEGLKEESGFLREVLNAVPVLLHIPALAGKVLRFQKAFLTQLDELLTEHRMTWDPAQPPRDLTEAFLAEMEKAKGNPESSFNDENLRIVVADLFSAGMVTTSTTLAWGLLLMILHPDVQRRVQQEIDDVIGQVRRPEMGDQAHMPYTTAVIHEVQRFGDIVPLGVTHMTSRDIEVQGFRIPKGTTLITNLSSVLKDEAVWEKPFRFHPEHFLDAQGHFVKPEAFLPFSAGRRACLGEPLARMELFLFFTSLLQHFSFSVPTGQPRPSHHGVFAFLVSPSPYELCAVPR
Sequence of 3',5'-cyclic-AMP phosphodiesterase 4B (Homo sapiens) (Q07343 whole entry, looked up): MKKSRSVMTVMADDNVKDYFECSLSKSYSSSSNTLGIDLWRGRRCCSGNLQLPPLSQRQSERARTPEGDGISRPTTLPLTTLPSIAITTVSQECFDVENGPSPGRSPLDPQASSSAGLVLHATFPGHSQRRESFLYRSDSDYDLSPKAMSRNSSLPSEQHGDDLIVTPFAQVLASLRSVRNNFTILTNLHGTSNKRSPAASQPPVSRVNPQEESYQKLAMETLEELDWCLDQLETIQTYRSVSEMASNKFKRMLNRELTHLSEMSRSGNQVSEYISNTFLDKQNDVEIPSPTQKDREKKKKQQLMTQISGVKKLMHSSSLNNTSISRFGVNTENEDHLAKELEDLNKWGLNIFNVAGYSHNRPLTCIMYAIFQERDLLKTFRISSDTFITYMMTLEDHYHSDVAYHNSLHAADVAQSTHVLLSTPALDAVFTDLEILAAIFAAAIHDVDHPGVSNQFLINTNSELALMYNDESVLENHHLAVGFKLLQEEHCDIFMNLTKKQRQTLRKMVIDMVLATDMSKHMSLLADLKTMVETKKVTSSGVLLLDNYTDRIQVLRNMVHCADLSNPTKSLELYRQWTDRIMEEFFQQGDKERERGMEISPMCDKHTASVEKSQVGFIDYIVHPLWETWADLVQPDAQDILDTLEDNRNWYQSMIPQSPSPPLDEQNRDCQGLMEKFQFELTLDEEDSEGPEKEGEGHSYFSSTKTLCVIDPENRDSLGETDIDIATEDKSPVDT
Sequence of Ubiquitin carboxyl-terminal hydrolase 1 (Homo sapiens) (O94782 whole entry, looked up): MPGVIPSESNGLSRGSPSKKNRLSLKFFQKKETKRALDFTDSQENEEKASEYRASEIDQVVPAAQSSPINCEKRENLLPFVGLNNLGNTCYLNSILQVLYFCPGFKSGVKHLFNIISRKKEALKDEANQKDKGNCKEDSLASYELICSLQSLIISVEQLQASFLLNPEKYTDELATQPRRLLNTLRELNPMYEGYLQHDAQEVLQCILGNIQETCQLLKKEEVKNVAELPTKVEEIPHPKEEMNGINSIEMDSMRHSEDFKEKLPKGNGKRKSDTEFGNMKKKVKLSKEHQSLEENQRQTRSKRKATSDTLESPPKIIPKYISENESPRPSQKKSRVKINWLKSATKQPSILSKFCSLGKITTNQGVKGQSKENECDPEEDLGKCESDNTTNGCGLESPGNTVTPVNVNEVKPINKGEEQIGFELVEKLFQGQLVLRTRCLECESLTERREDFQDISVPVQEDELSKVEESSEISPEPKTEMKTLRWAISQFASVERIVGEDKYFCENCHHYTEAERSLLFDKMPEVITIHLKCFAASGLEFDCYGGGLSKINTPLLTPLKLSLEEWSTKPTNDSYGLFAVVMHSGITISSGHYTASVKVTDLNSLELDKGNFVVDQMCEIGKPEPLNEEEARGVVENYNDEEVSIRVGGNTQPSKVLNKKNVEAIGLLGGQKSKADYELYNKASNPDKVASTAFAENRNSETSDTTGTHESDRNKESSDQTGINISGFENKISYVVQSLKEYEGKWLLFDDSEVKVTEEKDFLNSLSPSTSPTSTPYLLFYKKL
Sequence of Cytochrome P450 1A2 (Homo sapiens) (P05177 whole entry, looked up): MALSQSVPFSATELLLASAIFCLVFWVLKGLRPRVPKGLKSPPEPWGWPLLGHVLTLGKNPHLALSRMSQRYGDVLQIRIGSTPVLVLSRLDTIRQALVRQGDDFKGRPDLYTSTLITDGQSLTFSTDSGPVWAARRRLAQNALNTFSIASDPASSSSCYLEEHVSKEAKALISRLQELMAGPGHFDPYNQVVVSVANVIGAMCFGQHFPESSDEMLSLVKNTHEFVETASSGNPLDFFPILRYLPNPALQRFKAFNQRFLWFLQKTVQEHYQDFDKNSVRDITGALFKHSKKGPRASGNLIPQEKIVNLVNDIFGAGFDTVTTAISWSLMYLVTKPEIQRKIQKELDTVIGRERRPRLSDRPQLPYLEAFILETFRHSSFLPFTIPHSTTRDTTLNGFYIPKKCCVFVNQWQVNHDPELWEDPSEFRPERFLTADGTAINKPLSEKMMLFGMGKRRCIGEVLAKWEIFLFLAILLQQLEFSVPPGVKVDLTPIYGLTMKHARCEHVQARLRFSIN
Sequence of Dual specificity protein kinase CLK4 (Homo sapiens) (Q9HAZ1 whole entry, looked up): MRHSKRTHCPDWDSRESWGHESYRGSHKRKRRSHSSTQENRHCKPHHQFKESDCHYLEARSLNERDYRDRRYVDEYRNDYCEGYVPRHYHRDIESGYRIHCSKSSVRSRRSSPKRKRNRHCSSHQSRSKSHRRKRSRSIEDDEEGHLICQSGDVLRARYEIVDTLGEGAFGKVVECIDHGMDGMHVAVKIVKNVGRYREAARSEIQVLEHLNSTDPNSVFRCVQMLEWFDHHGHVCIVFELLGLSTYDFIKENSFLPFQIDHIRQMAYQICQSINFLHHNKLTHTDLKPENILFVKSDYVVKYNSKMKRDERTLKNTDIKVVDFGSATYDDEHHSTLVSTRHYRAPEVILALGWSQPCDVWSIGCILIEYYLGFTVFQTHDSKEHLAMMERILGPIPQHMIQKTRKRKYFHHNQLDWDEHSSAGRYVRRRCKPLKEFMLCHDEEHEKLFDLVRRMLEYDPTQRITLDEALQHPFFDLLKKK
Sequence of Lysosomal acid glucosylceramidase (Homo sapiens) (P04062 whole entry, looked up): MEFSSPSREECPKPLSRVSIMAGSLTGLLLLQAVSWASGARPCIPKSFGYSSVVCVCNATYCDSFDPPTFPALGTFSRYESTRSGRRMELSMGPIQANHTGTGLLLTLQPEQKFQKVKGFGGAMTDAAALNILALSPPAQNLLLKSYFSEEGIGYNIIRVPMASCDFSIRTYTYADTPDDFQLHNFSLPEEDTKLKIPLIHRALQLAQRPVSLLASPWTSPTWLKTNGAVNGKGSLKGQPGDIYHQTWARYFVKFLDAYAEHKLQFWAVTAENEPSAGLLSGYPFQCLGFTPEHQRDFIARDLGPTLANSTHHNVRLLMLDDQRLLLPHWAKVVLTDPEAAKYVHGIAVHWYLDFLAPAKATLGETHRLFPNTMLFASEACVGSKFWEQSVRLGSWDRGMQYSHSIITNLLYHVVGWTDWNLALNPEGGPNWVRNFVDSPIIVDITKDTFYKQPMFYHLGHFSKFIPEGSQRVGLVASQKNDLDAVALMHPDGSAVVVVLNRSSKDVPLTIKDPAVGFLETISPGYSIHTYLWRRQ

SMILES | activity change, negative = inhibition [1] | Potency [2] | activity change, negative = inhibition [3] | outcome [4] | Potency [5] | Potency [6] | Potency [7] | Potency [8] | Potency [9] | Potency [10] | Potency [11] | Potency [12] | Potency [13] | Potency [14] | Potency [15] | outcome [16] | Potency [17]
c1ccc(CNc2nc(-c3cccnc3)nc3ccccc23)cc1 | -20.2% | 0.398 µM (active) | -17.2% | inactive | > 46 µM | inactive | 15.8 µM (active) | 7.08 µM (active) | 11.2 µM (active) | 5.01 µM (active) |  |  |  |  |  |  | 
CN(C)c1nc(-c2ccc3c(c2)OCO3)nc2ccccc12 | 9.5% |  | -16.9% | inactive | > 46 µM |  |  | inactive |  | inactive | > 11.4 µM | > 46 µM | inactive |  |  |  | 
N#CCCn1c(=O)c(-c2cccc(C#N)c2)nc2cnc(Oc3cccc(Cl)c3)nc21 | -14.2% | inactive | -6.45% | inactive | > 9.22 µM |  |  | inactive | inactive |  |  | > 46 µM | inactive | inactive |  |  | 
Cc1nc2cnc(Oc3cccc(Cl)c3)nc2n(Cc2ccc(F)cc2)c1=O |  |  | -21.7% | inactive | > 9.22 µM | inactive |  | inactive | inactive |  |  | > 46 µM | inactive | inactive |  |  | 
COCCn1c(=O)c(-c2cccs2)nc2cnc(Oc3ccccc3)nc21 | 16.7% | 2 µM (active) |  |  |  |  |  | inactive | inactive |  | > 11.4 µM | > 46 µM | inactive | inactive | 3.98 µM (active) | inactive | 
COc1ccc(CNc2ncncc2-c2ccccc2OC)c(OC)c1 | -23.4% | 5.01 µM (active) | -12.1% | inactive | > 46 µM | inactive |  | inactive | inactive |  | > 11.4 µM |  |  | inactive |  | inactive | 0.316 µM (active)
COc1cccc(-c2ccc3ncnc(N4CCNCC4)c3c2)c1 | 1.7% |  | 11.4% |  | > 46 µM |  |  | 1.78 µM (active) |  | 1 µM (active) | > 11.4 µM | > 46 µM |  | inactive |  | inactive | 
CCNc1ncc2nc(C)c(=O)n(CCc3ccccc3)c2n1 | -15.2% | 1.58 µM (active) | -12.8% |  | > 9.22 µM | inactive |  | 7.94 µM (active) | 7.94 µM (active) |  | > 11.4 µM | > 46 µM |  | inactive |  | inactive | 
COc1ccccc1CNc1ncnc2ccc(-c3cccc(NS(C)(=O)=O)c3)cc12 |  | 3.98 µM (active) | 24.7% |  | > 46 µM | inactive |  | 11.2 µM (active) | 14.1 µM (active) |  | > 11.4 µM | > 46 µM |  | inactive |  | inactive | 3.16 µM (active)
COc1ccc(Oc2ncc3nc(-c4cc(F)cc(F)c4)c(=O)n(C4CC4)c3n2)cc1 | -9.27% |  | -5.46% | inactive | > 9.22 µM | inactive |  | inactive |  | inactive | > 11.4 µM | > 46 µM | inactive | inactive |  |  | 
N#Cc1ccccc1-c1ccc2ncnc(NCc3cccnc3)c2c1 | -14.7% |  | 17.5% |  | > 46 µM |  |  | 3.16 µM (active) | 5.01 µM (active) |  |  | > 46 µM |  | inactive |  | inactive | 
CS(=O)(=O)Nc1cccc(-c2nc(Nc3ccncc3)c3ccccc3n2)c1 | -17.9% | 0.631 µM (active) |  | inactive | > 46 µM | inactive |  | 12.6 µM (active) | 10 µM (active) |  | 7.2 µM (active) | > 46 µM |  | inactive |  | inactive | 3.98 µM (active)
COc1cccc(-c2ccc3ncnc(NCc4cnc(C)cn4)c3c2)c1 |  | 2.51 µM (active) | 27.1% | inactive | > 46 µM |  |  | 3.16 µM (active) | 2.51 µM (active) |  | > 11.4 µM | > 46 µM | inactive | inactive |  | inactive | 7.94 µM (active)
COc1cccc(Cn2c(=O)cnc3cnc(Nc4cccc(OC)c4)nc32)c1 |  | 3.98 µM (active) | 15.4% | inactive | > 9.22 µM | inactive |  | 2.24 µM (active) |  | 2 µM (active) | > 11.4 µM | > 46 µM | inactive | inactive | 2 µM (active) | inactive | 2 µM (active)
CN(C)c1ccc(-c2nccc(Nc3ccc(F)cc3)n2)cc1 | -4.1% | 0.501 µM (active) | -29.4% | inactive | > 46 µM | inactive |  | 17.8 µM (active) | 14.1 µM (active) |  |  | > 46 µM | inactive |  |  | inactive | 
CCNc1ncc2ncc(=O)n(Cc3cccc(OC)c3)c2n1 | -7.38% | 3.98 µM (active) | 8.9% |  | > 9.22 µM | inactive |  | 3.16 µM (active) | 3.16 µM (active) |  | > 11.4 µM | > 46 µM |  | inactive |  |  | 
COc1cccc(-c2ccc3ncnc(NCc4ccc(OC)cc4OC)c3c2)c1 |  | 2.51 µM (active) | -18.9% | inactive |  | inactive |  | 35.5 µM (active) | 3.16 µM (active) |  | > 11.4 µM | > 46 µM |  | inactive |  | inactive | 2.51 µM (active)
CN(C)c1ccc(-c2nccc(NCc3cccs3)n2)cc1 | -18.4% | 0.398 µM (active) |  | inactive | > 46 µM | inactive | 0.126 µM (active) | 8.91 µM (active) | 5.62 µM (active) |  |  | > 46 µM |  | inactive |  | inactive | 
CN(Cc1ccco1)c1nc(-c2ccccc2C(F)(F)F)nc2ccccc12 | 23.8% | 2 µM (active) |  |  |  |  | 7.94 µM (active) | 20 µM (active) |  | inactive | > 11.4 µM | > 46 µM |  | 28.2 µM (active) |  | inactive | 
COc1ccccc1CNc1cc(-c2ccccc2CN(C)C)ncn1 | 4.71% |  |  |  | > 46 µM | inactive |  | inactive | inactive |  | > 11.4 µM | > 46 µM |  | inactive |  |  | 
CN(Cc1ccco1)c1nc(-c2cccnc2)nc2ccccc12 |  | 0.316 µM (active) | -25.8% | inactive | > 46 µM | inactive |  | 15.8 µM (active) |  | 12.6 µM (active) | > 11.4 µM | > 46 µM |  | inactive |  |  | 
